From PubChem
Compounds with a hit are over-represented: about 0.38% of the library has one in this group of screens.
Rac1 mut GTP: GTP binding modulators of activated mutant Rac1, primary screen, biochemical, bead-based flow cytometry, multiplex, fluorescent GTP; AID 764, 2007; percent activity (GTP binding), % at 10 µM; actives 0.11% (n = 190,000); GST-Rac1 activated beads; actives lie on both sides; 100% means binding = to untreated wells;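 active = GTP binding at least 20 percentage points away from the 100% baseline, in either direction, so actives lie on both sides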
Rab7 wt GTP bind: modulators of GTP binding to Rab7, primary screen, biochemical, wildtype, multiplex bead flow cytometry | GST-Rab7 beads, fluorescent GTP binding; actives lie on both sides; untreated = 100%, excess cold GTP = 0% | Rab7 GTPase wild type (dog), Bodipy-FL-GTP binding | AID 758, 2007 | GTP binding activity (percent of control), % at 10 µM | actives 0.055% (n = 190,000);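 active = fluorescent GTP binding to Rab7 beads changed by at least 20 points from the 100% baseline, either direction, mostly lower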;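 note: median green fluorescence of bound Bodipy-FL-GTP per Rab7 bead population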
Cdc42 wt: modulators of GTP binding to wildtype Cdc42, primary screen, biochemical, multiplex bead flow cytometry, Bodipy-GTP; Cell division control protein 42 homolog (Homo sapiens), P60953; GST-Cdc42 beads; actives lie on both sides; percent activity (GTP binding), % at 10 µM; actives 0.2% (n = 190,000); AID 761, 2007;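 active = percent activity GTP binding at least 20 points away from the 100% baseline, either down as inhibitor or up as activator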;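 note: median bead fluorescence of bound Bodipy-FL-GTP at 100 nM; 0% = excess unlabeled GTP control and 100% = no compound control; below 100% means less GTP binding so inhibitor and above means activator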
Target sequence (P60953 whole entry, looked up): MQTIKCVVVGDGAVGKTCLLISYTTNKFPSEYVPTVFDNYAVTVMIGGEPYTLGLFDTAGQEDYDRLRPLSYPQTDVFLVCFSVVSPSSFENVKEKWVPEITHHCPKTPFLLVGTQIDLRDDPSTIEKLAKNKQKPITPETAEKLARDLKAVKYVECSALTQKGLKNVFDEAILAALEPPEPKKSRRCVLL
Rac1 wt GTP bind: wildtype Rac1 GTP binding modulators, primary screen, biochemical, GST-Rac1 beads, flow cytometry, multiplex; Ras-related C3 botulinum toxin substrate 1 (Homo sapiens), P63000; fluorescent GTP binding; actives lie on both sides; 0 = cold GTP competed, 100 = untreated; GTP binding activity (% of control), % at 10 µM; actives 0.27% (n = 190,000);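 active = GTP binding activity at least 20 points away from the 100% control level, either lower or higher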
HRas wt GTP bind: modulators of GTP binding to HRas wildtype, primary screen, biochemical, bead-based flow cytometry, multiplex. GST-Ras wt beads, Bodipy-FL-GTP binding; actives lie on both sides. GTP binding activity, % at 10 µM. actives 0.14% (n = 190,000). AID 759, 2007;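 active = GTP binding activity at least 20% away from the 100% baseline, either lowered as inhibitor or raised as activator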;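 note: 0% = unlabeled GTP competition control and 100% = no-compound control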
Target sequence (P01112 whole entry, looked up): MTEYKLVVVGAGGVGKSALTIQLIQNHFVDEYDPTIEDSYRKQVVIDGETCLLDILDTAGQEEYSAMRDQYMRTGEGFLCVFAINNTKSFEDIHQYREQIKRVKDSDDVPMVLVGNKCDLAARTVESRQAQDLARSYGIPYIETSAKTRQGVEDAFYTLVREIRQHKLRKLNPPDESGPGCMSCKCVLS
Rab2 wt GTP: modulators of GTP binding to Rab2A wildtype, primary screen, biochemical, dog, bead-based flow cytometry, multiplex; Ras-related protein Rab-2A (Canis lupus familiaris), P61105; actives 0.19% (n = 190,000); GTP binding activity, % at 10 µM; GST-Rab2 wt beads, Bodipy-GTP binding; AID 760, 2007;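 active = GTP binding activity at least 20 points away from 100%, either lowered or raised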;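 note: 0% = beads with excess unlabeled GTP and 100% = no-compound control corrected for plate trend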
* marks the source's active call; other numbers are inactive results; [ ] = another dose, or the depositor's remark.

SMILES	Rac1 mut GTP	Rab7 wt GTP bind	Cdc42 wt	Rac1 wt GTP bind	HRas wt GTP bind	Rab2 wt GTP
COc1ccc(C(=O)OCC(=O)Nc2nc3c(F)c(F)c(F)cc3s2)cc1OC	93	102	97	98	97	98
CCn1cc(C=C2C(=O)c3ccccc3C2=O)c2ccccc21	81	83	78*	74*	77*	81
Cc1ccc(CSc2nnc(-c3ccccc3N)c(=O)[nH]2)cc1	100	97	102	120*[activator]	98	98
CCN(CC)C(=O)C(=O)N/N=C/c1ccc(F)cc1	98	101	99	104	99	97
Cc1ccc(/C=C2\SC(=S)N(Cc3ccccc3)C2=O)o1	88	89	88	89	89	90
COc1cc2[nH]c(=O)n(C3CCCCC3)c(=O)c2cc1OC	98	102	103	106	102	101
COc1ccccc1CNC(=O)c1c(N)n(CCCN2CCOCC2)c2nc3ccccc3nc12	86	87	80	78*	84	82
COc1cccc(-n2c(SCC(=O)NCCC3=CCCCC3)nc3n[nH]c(C)c3c2=N)c1	89	87	75*	88	73*	76*
COc1cccc(Nc2ccccc2C(=O)O)c1	126*[activator]	127*[activator]	130*[activator]	138*[activator]	120*[activator]	125*[activator]
CC(C)c1nc2sc3c(=O)[nH]c(=S)[nH]c3c2c2c1CCC2	96	101	100	98	97	93
O=C(CCc1nc2ccccc2c(=O)[nH]1)OCC(=O)N1CCc2ccccc21	95	106	97	101	98	98
NC1=NC(=O)/C(=C/c2cn(CCC(=O)O)nc2-c2ccc(F)cc2)S1	100	98	97	96	97	98
CCCCC(=O)Nc1ccc(NC(=S)NC(=O)CCCCl)cc1OC	101	103	101	103	101	100
COC(=O)CSc1nc2cc(Cl)ccc2c(=O)n1C1CCCC1	92	90	79*	89	80	80
C/C(=N\Nc1cc(C)nc(-c2ccccc2)n1)c1cccc([N+](=O)[O-])c1	86	89	82	73*	88	84
COC(CNC(=O)C1CCCN1C(=O)OCc1ccccc1)OC (configuration not stated)	117	115	119	121*[activator]	115	116
CN(C)S(=O)(=O)c1ccc(=S)[nH]c1	94	95	97	99	98	95
CC(C)c1c(Cl)c(O)c(-c2ccccc2)c(=O)n1-c1ccc(F)cc1	96	100	94	97	99	95
COc1cc([N+](=O)[O-])ccc1N=Nc1c(N)[nH]n(-c2ccccc2)c1=O	83	87	78*	81	85	80
Cc1ccc(Sc2ncccc2C(=O)O)c(C)c1	127*[activator]	106	126*[activator]	135*[activator]	123*[activator]	124*[activator]
Cc1cccc(C(C)C)c1NC(=O)c1ccc(CN(c2ccccc2)S(=O)(=O)c2ccccc2)cc1	99	97	99	100	98	97
CCNC(=S)N=Nc1c(O)[nH]c2ccc([N+](=O)[O-])cc12	80	83	65*	58*	67*	65*
COC(=O)c1c(N2C(=O)[C@H]3[C@@H](C2=O)[C@]2(C(=O)Nc4c2ccc(C)c4C)N2CCC[C@@H]32)sc(C)c1C	114	131*[activator]	110	124*[activator]	123*[activator]	129*[activator]
CSc1nc2ccc(NC(=O)C3CC(=O)N(Cc4ccco4)C3)cc2s1 (configuration not stated)	90	82	75*	91	81	86
COC(=O)c1c(N2C(=O)[C@H]3[C@@H](C2=O)[C@]2(C(=O)Nc4ccccc42)N2CCC[C@@H]32)sc(C)c1C	95	112	99	103	100	102
